In PubChem BioAssay (NCI):
About 79,000 compounds went through this panel and 15% of them were active in at least one assay; those are over-represented in the sample as a whole. Active and inactive are the calls of the source. No stated cut-off is given here; in the data, active means growth inhibition above about 70%; inactive means the rest.

What was measured:
[1] = NCI Yeast Anticancer Drug Screen. Data for the rad50 strain (AID 155);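 further: 0% = growth of vehicle-only cultures of the same strain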; conditions: S. cerevisiae rad50 strain growth inhibition, active compounds read high
Outline: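 Readout: growth inhibition relative to vehicle-treated cultures. Compound exposure was carried out in a genetically defined yeast strain deficient in DNA damage repair.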

[2] = NCI Yeast Anticancer Drug Screen. Data for the mec2-1 strain (AID 157); conditions: S. cerevisiae mec2-1 strain, active compounds read high
Outline: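 mec2-1 yeast strain, carrying an alteration in DNA damage repair or cell cycle control, was exposed to compounds; growth inhibition was measured relative to vehicle-treated controls.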

[3] = NCI Yeast Anticancer Drug Screen. Data for the cln2 rad14 strain (AID 165);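 further: 0% = growth equal to vehicle treated cultures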; conditions: S. cerevisiae cln2 rad14 strain, active compounds read high
Outline: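 Yeast carrying cln2 and rad14 alterations (cell cycle control and DNA damage repair) were exposed to compounds. Growth inhibition was measured against vehicle-treated controls.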

[4] = NCI Yeast Anticancer Drug Screen. Data for the bub3 strain (AID 167); conditions: S. cerevisiae bub3 mutant strain, active compounds read high
Outline: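 Readout: yeast growth inhibition, expressed relative to vehicle-only wells. The test organism is a mutant strain from a panel with lesions in DNA repair or checkpoint genes.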

[5] = NCI Yeast Anticancer Drug Screen. Data for the mlh1 rad18 strain (AID 175); conditions: S. cerevisiae mlh1 rad18 strain growth inhibition, active compounds read high
Outline: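 Growth inhibition of the yeast strain was measured after compound exposure and expressed relative to vehicle-treated controls. The strain carries defined defects in DNA damage repair.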

[6] = NCI Yeast Anticancer Drug Screen. Data for the sgs1 mgt1 strain (AID 161);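 further: 0% = growth of cultures given vehicle only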; conditions: S. cerevisiae sgs1 mgt1 strain, active compounds read high
Outline: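 This yeast growth screen uses a strain with defined DNA-repair lesions; compound-treated growth is compared with vehicle-treated growth.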

[7] = at 5.0 µM (retest, dose inferred, filed as 0.5)
[8] = at 50.0 µM (retest, dose inferred, filed as 5.0)

Measured: growth inhibition

Cc1ccc(NC(=S)C#N)cc1Cl
inactive: [1]; [7] 46% | [1]; [8] 44% | [1]; at 50.0 µM 56.7% | [2]; [7] 34% | [2]; [8] 44% | [2]; at 50.0 µM 43.4% | [3]; [7] 37% | [3]; [8] 40% | [3]; at 50.0 µM 46.1% | [4]; [7] 46% | [4]; [8] 45% | [4]; at 50.0 µM 69.9% | [5]; [7] 45% | [5]; [8] 53% | [5]; at 50.0 µM 4.7%

CCCCCCCCCCCCN1C(C)=CS/C1=C\C=C\c1scc(C)[n+]1CCCCCCCCCCCC
inactive: [1]; [7] 9% | [2]; [7] -4% | [3]; [7] 4% | [4]; [7] 23% | [5]; [7] 1%
active: [1]; [8] 94% | [1]; at 50.0 µM 88% | [2]; [8] 97% | [2]; at 50.0 µM 89.2% | [3]; [8] 91% | [3]; at 50.0 µM 85% | [4]; [8] 95% | [4]; at 50.0 µM 85% | [5]; [8] 93% | [5]; at 50.0 µM 83%

CCC(C)(C)N(CC(=O)O)CC(=O)O
inactive: [1]; [7] -6% | [1]; [8] -1% | [2]; [7] 2% | [2]; [8] -5% | [6]; [7] 2% | [6]; [8] -1% | [3]; [7] 4% | [3]; [8] -2% | [4]; [7] 3% | [4]; [8] -1% | [5]; [7] -6% | [5]; [8] 17%

COc1cccc(NC(=O)C(C#N)=C(SC)SC)c1
inactive: [1]; [7] 30% | [2]; [7] 25% | [6]; [7] 49% | [3]; [7] 34% | [3]; [8] 41% | [3]; at 50.0 µM 43% | [4]; [7] 42% | [5]; [7] 23% | [5]; [8] 59%
active: [1]; [8] 96% | [2]; [8] 92% | [6]; [8] 95% | [6]; at 50.0 µM 91.2% | [4]; [8] 95% | [4]; at 50.0 µM 91.2% | [5]; at 50.0 µM 90%

CCOc1ccc2c(c1)/C(=C\C=C\C1CC(C)C3CC(OCC)CCC3N1CC)CC(C)N2CC (centres undefined)
active: [1]; [8] 85% | [6]; [8] 92% | [3]; [8] 83% | [3]; at 50.0 µM 83% | [4]; [8] 82% | [4]; at 50.0 µM 83.7% | [5]; [8] 86% | [5]; at 50.0 µM 81.5%
inactive: [1]; [7] -7% | [1]; at 50.0 µM 28.6% | [6]; [7] -10% | [6]; at 50.0 µM 33.9% | [3]; [7] 0% | [4]; [7] 4% | [5]; [7] 0%

C=C1C(=O)OC2CC1C(OC(=O)/C=C/c1ccccc1)C/C(C)=C/CC/C(C)=C/CCC2(C)O (centres undefined)
inactive: [1]; [7] 50% | [6]; [7] 60%
active: [1]; [8] 93% | [1]; at 50.0 µM 82.8% | [6]; [8] 95% | [6]; at 50.0 µM 84.8% | [3]; [7] 84% | [3]; [8] 95% | [3]; at 50.0 µM 83% | [4]; [7] 88% | [4]; [8] 95% | [4]; at 50.0 µM 80% | [5]; [7] 77% | [5]; [8] 94% | [5]; at 50.0 µM 75.9%

COc1c(/C=C/C=O)cc2c(c1OC)OCO2
active: [1]; [8] 73%
inactive: [1]; [7] 26% | [1]; at 50.0 µM -1.75% | [2]; [7] 17% | [2]; [8] 40% | [2]; at 50.0 µM -6.3% | [3]; [7] 27% | [3]; [8] 50% | [3]; at 50.0 µM 20.4% | [4]; [7] 21% | [4]; [8] 54% | [4]; at 50.0 µM 13.5% | [5]; [7] 25% | [5]; [8] 61% | [5]; at 50.0 µM -11.8%

CC(/C=N/NC(N)=S)Cc1ccc(C(C)C)cc1 (centres undefined)
active: [1]; [8] 82% | [1]; at 50.0 µM 91.3% | [2]; [8] 74% | [2]; at 50.0 µM 92.5% | [6]; [7] 98% | [6]; [8] 97% | [3]; [7] 98% | [3]; [8] 98% | [5]; [8] 74% | [5]; at 50.0 µM 91.1%
inactive: [1]; [7] 28% | [2]; [7] 45% | [5]; [7] 32%

O=C(CBr)C(Br)C(Br)c1ccccc1 (centres undefined)
active: [1]; [7] 98% | [1]; [8] 99% | [2]; [7] 99% | [2]; [8] 100% | [6]; [7] 100% | [6]; [8] 98% | [3]; [7] 99% | [3]; [8] 99% | [4]; [7] 100% | [4]; [8] 100% | [5]; [7] 92% | [5]; [8] 99%

COC(=O)[C@]1(C)CCC[C@]2(C)c3ccc(C(C)C)cc3C(=O)[C@@H](Br)[C@@H]12
active: [1]; at 50.0 µM 74.2% | [4]; at 50.0 µM 82.4% | [5]; at 50.0 µM 71.8%
inactive: [1]; [7] 0% | [1]; [8] 9% | [6]; [7] 3% | [6]; [8] 58% | [6]; at 50.0 µM 63.5% | [3]; [7] -12% | [3]; [8] 44% | [3]; at 50.0 µM 22.1% | [4]; [7] 2% | [4]; [8] 52% | [5]; [7] -11% | [5]; [8] 49%

C=CCCCCCCCCC(=O)NN
inactive: [1]; [7] 18% | [2]; [7] -1% | [6]; [7] 15% | [3]; [7] -8% | [4]; [7] 0% | [5]; [7] -25%
active: [1]; [8] 92% | [2]; [8] 79% | [6]; [8] 92% | [3]; [8] 81% | [4]; [8] 85% | [5]; [8] 91%

Oc1ccc2c(c1)CCc1ccccc1-2
inactive: [1]; [7] 37% | [2]; [7] 36% | [3]; [7] 1%
active: [1]; [8] 98% | [1]; at 50.0 µM 95.6% | [2]; [8] 98% | [2]; at 50.0 µM 75.5% | [3]; [8] 98% | [3]; at 50.0 µM 99.2% | [4]; [7] 83% | [4]; [8] 99% | [4]; at 50.0 µM 98.8% | [5]; [7] 75% | [5]; [8] 98% | [5]; at 50.0 µM 99.5%

O=C1C=CC(=O)C2=C1CC=CC2
active: [1]; [8] 99% | [2]; [8] 99% | [6]; [8] 100% | [3]; [8] 75% | [4]; [8] 100% | [5]; [8] 97%
inactive: [1]; [7] -12% | [2]; [7] -2% | [6]; [7] 29% | [3]; [7] -6% | [4]; [7] 26% | [5]; [7] 48%

C=C1C(=O)C2=CC1CCC(=O)C1(C)CCC(OC(C)=O)C(C)(C)C1CC2O (centres undefined)
active: [1]; at 50.0 µM 82.1% | [2]; [8] 70% | [2]; at 50.0 µM 82.8% | [4]; [8] 83% | [4]; at 50.0 µM 87% | [5]; at 50.0 µM 73.7%
inactive: [1]; [7] 16% | [1]; [8] 52% | [2]; [7] 10% | [3]; [7] 16% | [3]; [8] 40% | [3]; at 50.0 µM 65% | [4]; [7] 15% | [5]; [7] 15% | [5]; [8] 65%

O=C1c2ccccc2-c2ccc(O)cc21
inactive: [1]; [7] 58% | [2]; [7] 17% | [6]; [7] 28% | [3]; [7] 10% | [3]; [8] 69% | [4]; [7] 10% | [5]; [7] -11%
active: [1]; [8] 95% | [2]; [8] 84% | [6]; [8] 93% | [4]; [8] 87% | [5]; [8] 90%

Oc1ccccc1N=Cc1ccccc1
inactive: [1]; [7] 23% | [1]; at 50.0 µM 61% | [6]; [7] 21% | [6]; [8] 29% | [6]; at 50.0 µM 60.6% | [3]; [7] 12% | [3]; [8] 45% | [3]; at 50.0 µM 19.5% | [4]; [7] 56% | [5]; [7] 41%
active: [1]; [8] 75% | [4]; [8] 86% | [4]; at 50.0 µM 77.5% | [5]; [8] 81% | [5]; at 50.0 µM 72.5%

CN(C)CCN(C)CC(C)(C)C(=O)/C=C/c1ccc(Cl)c(Cl)c1
active: [1]; [8] 99% | [1]; at 50.0 µM 96.8% | [6]; [8] 99% | [3]; [8] 98% | [4]; [8] 99% | [4]; at 50.0 µM 92.5% | [5]; [8] 99% | [5]; at 50.0 µM 70.5%
inactive: [1]; [7] 13% | [6]; [7] 6% | [6]; at 50.0 µM 56.2% | [3]; [7] -3% | [3]; at 50.0 µM 8.2% | [4]; [7] 6% | [5]; [7] 8%
